# Giardia killer: Small Molecules that selectively kill Giardia lamblia: qHTS | activity change, % at 7.66 µM, hits read low | hit rate 0.15% among 340,000 | Giardia lamblia trophozoite viability; in the data active means activity change below about -80%; inconclusive means between about -30% and that limit;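 further: parasites exposed to compound for two days anaerobically before the ATP read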
#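 Luminescent ATP signal served as the viability read-out, measured 15-30 min after adding ATP detection reagent to trophozoites that had been incubated with compounds for 48 hrs at 37 deg C anaerobically at 100 cells/well.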
# TDP1 cell CPT: qHTS for Inhibitors of human tyrosyl-DNA phosphodiesterase 1 (TDP1): qHTS in cells in presence of CPT; Potency, µM (highest dose often 46.2 µM), inactives show at the highest dose activity change, negative = growth inhibition, most hits filed as inhibitors; chicken DT40 Tdp1-/-;hTDP1 cells + 20 nM CPT, ATP luminescence, 48 h; AID 686979, 2013; hit rate 12% among 420,000; further: potency means the concentration at half of the fitted maximal effect; nearly all actives have a fitted effect of over 55% in size
#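 Chicken DT40 Tdp1-/- cells stably complemented with human TDP1 were seeded at 400 cells/well in medium containing 20 nM camptothecin, exposed to pin-transferred compounds, and grown at 37 °C for at least 48 hr. Viability was read as ATP luminescence.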
# ELG1 repair inh: qHTS screen for small molecules that inhibit ELG1-dependent DNA repair in human embryonic kidney (HEK293T) cells expressing luciferase-tagged ELG1; HEK293T ELG1-luciferase reporter, luminescence, 16 h; DNA damage induced by 5-fluorouridine; Potency, µM (series often up to 46.1 µM), inactives show at the top dose activity change, negative = inhibition, most hits filed as inhibitors; hit rate 2.3% among 330,000; AID 504467, 2011; further: potency means the concentration at half of the fitted maximal effect; nearly all actives have a fitted effect of over 55% in size
#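 In this reporter screen, reduction of luminescence relative to DMSO vehicle indicated activity. Compounds and 5-fluorouridine were added together to 2,000 cells per well, incubated for 16 hr at 37 °C, then developed with ONE-Glo.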
# IL1B secr inh: qHTS for Inhibitors of Inflammasome Signaling: IL-1-beta AlphaLISA Primary Screen | hit rate 4.7% among 360,000 | activity change, % at 57.5 µM | THP-1 LPS/ATP IL-1B secretion, AlphaLISA, 16 h; stronger effect = lower value; in the data active means activity change below about -50%; inconclusive means mostly about -30% to -49%
#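 THP-1 cells pretreated 1 hr with compounds (up to 57.5 uM final), then stimulated with LPS (250 ng/mL final) plus ATP (1.25 mM final); secreted IL-1B measured by AlphaLISA after 16 hr, decreased signal indicating inhibition.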
# TDP1 cell noCPT: qHTS for Inhibitors of human tyrosyl-DNA phosphodiesterase 1 (TDP1): qHTS in cells in absence of CPT; DT40 Tdp1-/- hTDP1 cells, no CPT, ATP luminescence, 48 h; Potency, µM (titrated, usually from 46.2 µM), inactives show at the top dose activity change, negative = growth inhibition, usual class: inhibitors; hit rate 15% among 420,000; AID 686978, 2013; further: potency means the concentration at half of the fitted maximal effect; nearly all actives have a fitted effect of over 55% in size
#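 DT40 Tdp1-/-;hTDP1 cells, no CPT (DMSO vehicle only), 400 cells/well; compounds pin-transferred; ≥48 hr, 37 °C; CellTiter-Glo 30 min RT dark, luminescence read.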
# TDP1 inh: qHTS Assay for Inhibitors of Tyrosyl-DNA Phosphodiesterase (TDP1) | Tyrosyl-DNA phosphodiesterase 1 (Homo sapiens), Q9NUW8 | recombinant TDP1, AlphaScreen DNA substrate cleavage | Potency, µM (series often up to 130 µM), without a hit: top-dose activity change, negative = inhibition, hits mostly inhibitors | hit rate 0.28% among 350,000; further: potency means the concentration at half of the fitted maximal effect; nearly all actives have a fitted effect of over 40% in size
# Target sequence (Q9NUW8 whole entry, looked up): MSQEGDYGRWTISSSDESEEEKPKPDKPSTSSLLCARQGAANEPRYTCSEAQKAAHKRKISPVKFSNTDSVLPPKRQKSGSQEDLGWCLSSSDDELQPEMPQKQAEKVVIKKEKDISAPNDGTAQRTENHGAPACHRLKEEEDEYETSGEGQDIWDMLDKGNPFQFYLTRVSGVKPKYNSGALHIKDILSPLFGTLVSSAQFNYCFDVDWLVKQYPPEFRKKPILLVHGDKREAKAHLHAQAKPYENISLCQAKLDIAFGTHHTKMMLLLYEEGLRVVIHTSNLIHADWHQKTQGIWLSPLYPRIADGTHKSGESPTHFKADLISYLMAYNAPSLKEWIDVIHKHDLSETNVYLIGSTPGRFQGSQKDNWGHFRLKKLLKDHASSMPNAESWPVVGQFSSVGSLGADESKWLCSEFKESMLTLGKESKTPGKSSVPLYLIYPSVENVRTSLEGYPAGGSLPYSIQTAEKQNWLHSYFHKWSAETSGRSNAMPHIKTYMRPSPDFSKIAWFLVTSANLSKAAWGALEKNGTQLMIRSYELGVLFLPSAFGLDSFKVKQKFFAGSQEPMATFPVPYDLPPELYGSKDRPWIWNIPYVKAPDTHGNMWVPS
#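 AlphaScreen read-out: signal falls as enzyme removes the 3' tyrosine-FITC from a 5'-biotinylated DNA oligo (15 nM, 5 min, RT). Enzyme was E. coli-made recombinant Tdp1 at 1 nM, exposed to compound for 15 min beforehand; beads 10 ug/ml, 10 min.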
# Numbers without * were called inactive; ? = inconclusive; · = no result shown; [ ] = dose if it differs, or a comment. A selection: hits, their analogues and other compounds. The true share with any hit is near 19%. Unless noted, the call rests on the fitted dose curve; in most records, active means well fitted curve in the direction sought with a large enough effect; inconclusive means small, poorly fitted or top-dose-only effect, or another doubt; inactive means no such curve, though single readings can be large; an effect the other way counts as inactive or inconclusive. On the % scale 0 is the no-effect control and ±100 the full control effect.
SMILES,Giardia killer,TDP1 cell CPT,ELG1 repair inh,IL1B secr inh,TDP1 cell noCPT,TDP1 inh
CC(=O)/C(=N\Nc1ccccc1)Oc1ccc([N+](=O)[O-])cc1,-7,-17%,6%,28,6%,-7%
Cc1sc2c(c1C)c(=O)n(Cc1ccccc1)c(=O)n2Cc1ccc(F)cc1,·,-3%,·,·,-5%,-3%
COc1ccc2cc(CN(Cc3ccco3)Cc3nnnn3C3CCCCC3)c(=O)[nH]c2c1,2,26µM*,0%,-51*,?,6%
CCOC(=O)OC(C)OC1=C(C(=O)Nc2ccccn2)N(C)S(=O)(=O)c2ccccc21 (stereo unspecified),·,?,·,·,2.1µM*,9%
COc1cccc(CNC(=O)c2cccc(NC(=O)C3=C(C)OCCS3)c2)c1,4,?,?,-13,?,·
CC1=C(C(=O)Nc2ccc(C)cc2C)C(c2ccccc2C)n2ncnc2N1 (stereo unspecified),·,-6%,·,·,3%,-2%
Cc1cccc(C(=O)Nc2nnc(S(=O)(=O)N(C)Cc3ccco3)s2)c1,3,?,10%,-3,?,6%
CC(C)Oc1ccc(CNC(=O)CCCN2C(=O)c3cccnc3Oc3ccc(Cl)cc32)cc1,·,?,·,·,?,1%
S=C(Nc1ccc2[nH]ccc2c1)NC1CCCCC1,25,-12%,?,9,-11%,5%
COc1cc2c(cc1OC)C(c1ccc(Br)cc1)NC(=O)C2 (stereo unspecified),-2,2%,5%,-71*,-17%,·
Cc1cccc(C(=O)Nc2nnc(S(=O)(=O)N(C)Cc3ccc(Cl)cc3)s2)c1,·,?,·,·,?,-8%
Cn1cc(CN2CCCC(C(=O)Nc3ccc(-c4cccc(F)c4)cc3)C2)cn1 (stereo unspecified),-19,21µM*,?,-11,12µM*,2%
O=C(Nc1ccc(Br)cc1)c1cc(Br)c(Br)s1,·,?,·,·,19µM*,-2%
CC(=O)Nc1ccc(-c2csc(NC(=O)Cc3ccccc3F)n2)cc1,-14,?,-3%,-13,?,·
C[C@@H]1CN([C@H](C)CO)S(=O)(=O)c2ccc(Br)cc2O[C@@H]1CN(C)Cc1ccc(C(=O)O)cc1,·,-7%,·,7,-4%,·
CC(=O)c1c(C)[nH]c(C(=O)OCc2c(F)cccc2Cl)c1C,-14,?,7.3µM*,36,?,8%
Oc1ccc(C2Nc3cccc4cccc(c34)N2)c(O)c1,3,4.1µM*,3%,-4,26µM*,6%
Cc1ccccc1NC(=O)Cc1nc(COC(=O)c2ccc(NC(N)=O)cc2)cs1,-15,?,?,-24,?,1%
Brc1cccc(CNc2nc3ccccc3n2CCN2CCOCC2)c1,16,?,9%,-12,12µM*,6%
COC(=O)c1cc(S(=O)(=O)Nc2cccc(OC)c2)cn1C,5,?,?,1,23µM*,·
Cc1cccc(NCc2ccc(N(C)C)cc2)n1,2,?,?,-15,-28%,13%
Cc1ncsc1CCC(=O)N1CCCC(Nc2ccc(F)c(F)c2)C1 (stereo unspecified),-30,13µM*,-7%,9,?,4%
Cc1ccc(-n2ncc(C(=O)N3CCN(c4ccccc4F)CC3)c2C2CCN(C(=O)OC(C)(C)C)CC2)cc1C,·,?,·,·,-19%,-7%
Cc1ccc(NC(=O)CN2C(=O)COc3ccc(S(=O)(=O)N4CCCCC4)cc32)cc1Cl,·,?,·,·,?,-3%
Cc1cc(C)c(C)c(S(=O)(=O)Nc2ccccc2C(=O)NN2CCOCC2)c1C,-4,-22%,-1%,14,-2%,2%
SMILES,Giardia killer,TDP1 cell CPT,ELG1 repair inh,IL1B secr inh,TDP1 cell noCPT,TDP1 inh
Cc1ncc(CO)c(/C=N/NC(=O)c2cc(O)c(O)c(O)c2)c1O,·,·,9%,·,·,?
CN(C)S(=O)(=O)c1ccc(-c2cn3ccccc3n2)cc1,?,-29%,?,8,?,8%
COC(=O)/C(=C\Nc1ccc(Cl)cc1Cl)NC(=O)c1ccc(Cl)cc1Cl,-19,21µM*,·,?,?,4%
CCOc1ccc(C(CC(=O)Nc2cc(C)c(Cl)cc2OC)N2Cc3ccccc3C2=O)cc1OC (stereo unspecified),·,?,·,·,?,3%
COc1ccc(-c2csc(NC(=O)c3ccccc3F)n2)cc1,-6,-4%,?,29,?,·
COCCCNc1nc2c(c(=O)n(C)c(=O)n2C)n1Cc1cccc(OC)c1,-7,18µM*,15µM*,-4,10µM*,5%
CC(OC(=O)/C=C/c1ccc2ccccc2n1)C(=O)N(C)c1ccccc1 (stereo unspecified),12,?,?,-2,?,2%
CCOC(=O)Cn1c(=NC(=O)c2ccc([N+](=O)[O-])s2)sc2ccccc21,-96*,?,-19%,0,?,4%
Cc1ccc(S(=O)(=O)Nc2ccccc2C(=O)Nc2nc(-c3ccc(F)cc3)cs2)cc1,-20,3.3µM*,?,-26,2.6µM*,2%
CC(C(=O)Nc1nc(-c2ccc(F)c(F)c2)cs1)N1C(=O)C2CC=CCC2C1=O (stereo unspecified),-11,?,?,-4,23µM*,1%
Cc1ncc(CO)c(/C=N/NC(=S)Nc2ccc(C(C)C)cc2)c1O,-3,15µM*,?,166,21µM*,·
CCN(CC)S(=O)(=O)c1cccc(NC(=O)CN2C(=O)NC3(CCOc4ccccc43)C2=O)c1 (stereo unspecified),29,16µM*,-23%,8,?,4%
O=C(OCC(=O)N1CCCCCC1)c1cc(S(=O)(=O)N2CCOCC2)ccc1F,·,-1%,·,-10,-3%,·
CC1Cc2ccccc2N1C(=O)/C=C/c1cccc(F)c1 (stereo unspecified),-10,0%,?,-69*,-29%,7%
O=C(Cc1c(F)c(F)c(F)c(F)c1F)Nc1nc(-c2ccccc2)cs1,-10,?,20%,-79*,16µM*,7%
O=C(O)c1cccc(NC(=O)c2cc3cc(Br)cc(Br)c3oc2=O)c1,·,-2%,·,·,-2%,-2%[12.3 µM]

# Compound activity: PubChem BioAssay, National Center for Advancing Translational Sciences (NCATS)
